# The list is not random: actives were taken first. Their share in the collection is about 9.2%.
# Rab9 promoter act: Rab9 promoter activation. Potency, µM (highest dose often 9.22 µM), for inactives: at the top dose activation, negative = inhibition, most hits filed as activators. Huh7 Rab9 promoter-luciferase reporter, luminescence, 24 h. 320,000 tested, 2.8% active. AID 485297; note: % of control where 0% means no effect; nearly all actives have a fitted effect of over 60% in size
#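 Quantitative HTS format; Huh7 Rab9-luciferase reporter cells (1500/well) receive compound 2 h post-plating, incubate 24 h at 37 °C, then get luciferase reagent for 10 min before luminescence reading.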
# NPC1 promoter act: NPC1 promoter activation; Huh7 NPC1 promoter luciferase reporter, 24 h; Potency, µM (doses to about 9.22 µM), for inactives: at the top dose activation, actives largely listed as activators; 320,000 tested, 2.4% active; AID 485313; note: % of control where 0% means no effect; nearly all actives have a fitted effect of over 60% in size
#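 Quantitative HTS used a cell-based reporter: Huh7 cells stably bearing the NPC1 promoter upstream of luciferase were treated with compounds for 24 h, and promoter activation was read as luminescence.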
# FLuc counter: inhibits or activates purified firefly luciferase, miR-21 counter-screen | purified FLuc, Km substrates, luminescence inhibition | Potency, µM (doses to about 57.5 µM), without a hit: at the highest dose activity change, negative = inhibition, most hits filed as inhibitors | 360,000 tested, 6.9% active | P08659;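 note: plate controls were vehicle for no effect and reference inhibitor for full effect; nearly all actives have a fitted effect of over 55% in size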
# Target sequence (P08659 whole entry, looked up): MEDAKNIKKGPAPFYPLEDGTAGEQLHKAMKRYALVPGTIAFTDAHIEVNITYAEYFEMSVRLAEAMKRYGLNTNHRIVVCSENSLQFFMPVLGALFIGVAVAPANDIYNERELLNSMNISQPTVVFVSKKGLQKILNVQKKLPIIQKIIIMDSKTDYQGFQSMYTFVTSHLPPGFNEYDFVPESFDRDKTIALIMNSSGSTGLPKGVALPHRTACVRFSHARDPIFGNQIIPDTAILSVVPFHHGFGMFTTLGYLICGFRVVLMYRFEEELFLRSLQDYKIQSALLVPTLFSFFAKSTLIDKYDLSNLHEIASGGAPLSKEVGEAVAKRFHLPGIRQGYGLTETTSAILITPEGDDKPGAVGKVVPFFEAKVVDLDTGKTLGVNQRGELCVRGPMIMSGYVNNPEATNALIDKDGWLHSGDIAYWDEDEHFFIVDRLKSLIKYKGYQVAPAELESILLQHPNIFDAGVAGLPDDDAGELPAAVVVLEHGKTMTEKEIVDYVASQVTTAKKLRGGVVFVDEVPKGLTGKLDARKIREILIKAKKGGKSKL
#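 Purified P. pyralis luciferase (10nM final) with 10uM D-luciferin and 10uM ATP (Km levels) in 50mM Tris acetate pH 7.5, 10mM Mg acetate, 0.01% Tween-20, 0.05% BSA; qHTS 6-point titration, ~60 µM downward; luminescence read.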
# ELG1 genotoxic: genotoxicity induction in ELG1-luciferase HEK293T cells; HEK293T ELG1-luciferase reporter, luminescence, 16 h; Potency, µM (doses to about 46 µM), inactives show at the top dose activity change, positive = activation, hits mostly activators; 330,000 tested, 1.3% active; note: % of control where 0% means no effect; nearly all actives have a fitted effect of over 60% in size
#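 ELG1-luciferase HEK293T cells, 2,000/well; compound pinned in; 16 hr, 37 °C, 5% CO2; ONE-Glo, 30 min RT; luminescence on CCD imager.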
# ELG1 DNA repair: inhibitors of ELG1-dependent DNA repair in HEK293T cells; HEK293T ELG1-luciferase reporter, luminescence, 16 h; DNA damage induced by 5-fluorouridine; 330,000 tested, 2.3% active; Potency, µM (series often up to 46.1 µM), inactives show at the highest dose activity change, negative = inhibition, hits mostly inhibitors; AID 504467; note: % is set by controls: 0 for no effect and ±100 for the full control effect; nearly all actives have a fitted effect of over 55% in size
#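 Step one: seed 2,000 cells per well. Step two: pin-transfer compound or DMSO alongside 5-fluorouridine. Step three: incubate 16 hr, 37 °C, 5% CO2. Step four: add ONE-Glo, wait 30 min, read luminescence.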
# SMN2 splice up: increases expression of the SMN2 splice variant; HEK293 SMN2-luciferase splicing reporter, luminescence, 30-36 h; Potency, µM (top dose mostly 46.1 µM), without a hit: at the top dose activity change, positive = activation, most hits filed as activators; 210,000 tested, 2.8% active; AID 1458; note: % of control where 0% means no effect; nearly all actives have a fitted effect of over 55% in size
#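 HEK293 cells carry an SMN2 minigene-luciferase reporter in which exon 7 inclusion puts luciferase in frame. Cells were seeded at 2000 cells/well, attached for 10-12 hours, then exposed to compounds for 30-36 hours at 37C before ONE-Glo luminescence.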
# The depositor's hits bear a star; u = inconclusive; x = no result shown; [ ] = another dose, or the depositor's remark. Calls come from the whole dose curve; as a rule, active = well fitted curve in the direction sought with a large enough effect; inconclusive = small, poorly fitted or top-dose-only effect, or another doubt; inactive = no such curve, though single readings can be large; an effect the other way counts as inactive or inconclusive. Potency is the fitted concentration of half-maximal effect.
SMILES,Rab9 promoter act,NPC1 promoter act,FLuc counter,ELG1 genotoxic,ELG1 DNA repair,SMN2 splice up
O=S(=O)(c1ccc(Cl)cc1)N1CCN(C(=S)Nc2ccc(F)c(Cl)c2)CC1,-4%,-3%,1%,-8%,u,-18%
O=C(COc1ccc(Cl)cc1Cl)NC(=S)N1CCCc2ccccc21,4%,-26%,27µM*,3%,0%,-29%
CC(=O)N1CC(=O)N=C1SCC(=O)Nc1nc(C)c(-c2ccccc2)s1,26%,22%,-18%,u,u,u
OCCCNc1cc(-c2ccnc(Nc3cccc(Cl)c3)n2)ccn1,-47%,-43%,u,-8%,0.58µM*,x
COc1ccc(NC(=O)c2sc3ncn(CC(=O)N4CCN(c5ccccn5)CC4)c(=O)c3c2C)c(OC)c1,-1%,2%,-1%,7%,u,x
CCOC(=O)c1ccc(-c2ccc(CO)o2)cc1,1.6µM*,1.1µM*,11µM*,u,u,7.9µM*
C/C=C/C=C/C(=O)N1CC2(CC(c3cccc(NC(=O)CCCCC)c3)=NO2)C[C@H]1C(N)=O (some centres not stated),-1%,-3%,-17%,-3%,-19%,x
CCOC(=O)N1CCN(C(=O)CS(=O)(=O)c2cn(Cc3ccccc3C)c3ccccc23)CC1,-4%,-9%,3%,-1%,9.2µM*,-32%
O=C(CSc1nnnn1-c1ccc(O)cc1)c1cc2ccccc2o1,-2%,-1%,-12%,-6%,u,x
O=C(OCC(=O)c1ccc[nH]1)c1ccccc1,u,8%,17µM*,u,u,-30%
CCOC(=O)c1ccc2nc(NC(NC(C)=O)(C(=O)OC)C(F)(F)F)sc2c1 (configuration not stated),9%,-37%,3%,-1%,-5%,-10%
CC1CC(C)CN(CCCNC(=O)CCC(=O)N2CCOc3ccccc32)C1 (configuration not stated),-3%,-4%,4%,5%,-1%,x
CC(=O)c1ccc(NC(=O)c2ccn(C(=O)OCC(C)C)n2)cc1,u,4µM*,19µM*,u,u,10µM*
O=C(Nc1ccc(NC(=O)c2ccccn2)cc1)C(=O)Nc1ccc2c(c1)OCCO2,15%,11%,0%,10%,u,u
COc1ccc2cc(C(C)=O)c(=O)oc2c1,-5%,-2%,-3%,1%,-2%,5%
COc1cc(/C=N/Nc2ccc(C(F)(F)F)cn2)cc(OC)c1O,1%,2%,u,-2%,-5%,20%
O=C(c1c[nH]c(C(=O)C(Cl)(Cl)Cl)c1)c1ccc(F)cc1Cl,2%,-8%,-13%,-2%,-15%,4%
Cc1sc(NC(=O)c2ccco2)nc1-c1ccc2c(c1)CC(C)N2C(=O)C1CC1 (configuration not stated),12%,-1%,19µM*,-31%,15µM*,-38%
Cc1cccc(-c2cc3nc(C)cc(N4CC(C)CC(C)C4)n3n2)c1 (configuration not stated),-5%,2%,-7%,-6%,u,-4%
COc1ccc(OC)c(C(=O)Cn2nnc(-c3ccc(N4CCOCC4)cc3)n2)c1,1%,0%,9.5µM*,-7%,u,x
O=C(NCC1CCCO1)c1cc(-c2ccccc2)nc2ccc(Br)cc12 (configuration not stated),7%,1%,2.4µM*,-2%,2%,x
Cc1cc2c(NCCc3ccccc3)ncnc2s1,-7%,-7%,12µM*,u,u,x
CCC(=O)c1ccc(-c2ccccc2)cc1,2%,3%,15µM*,u,u,u
Cc1nc(N2CCN(C(=O)c3ccco3)CC2)c2c3c(sc2n1)CCC3,-8%,-3%,-1%,-9%,23µM*,1%
COc1ccc(S(=O)(=O)NCC(=O)Nc2cccc(C)c2C)cc1OC,-3%,-2%,0%,1%,-16%,2%
SMILES,Rab9 promoter act,NPC1 promoter act,FLuc counter,ELG1 genotoxic,ELG1 DNA repair,SMN2 splice up
Cc1ccc(C)c(N2CCN(CCCNC(=O)c3ccc4nc(C(C)C)oc4c3)CC2)c1,x,x,-3%,x,x,x
CCOc1ccc2nc(NC(=O)C3=NNC(=O)CC3)sc2c1,u,20%,u,14%,u,u
COc1ccc(-c2csc(NC(=O)C3CCN(c4ncnc5sc(C)c(C)c45)CC3)n2)cc1OC,-36%,-37%,-2%,-11%,5.2µM*,x
Cc1cccc(CN2CCC(CNC(=O)Cn3ncc4c([nH]c5ccccc54)c3=O)CC2)c1,-2%,0%,1%,0%,16%,x
CCOc1ccccc1N1CSC2=C(C#N)C(c3c(OC)ccc4ccccc34)CC(=O)N2C1 (configuration not stated),0%,1%,7.6µM*,-6%,-2%,5%
O=C(CCc1ccc(Oc2cc([N+](=O)[O-])cc([N+](=O)[O-])c2)cc1)N1CCCCC1,-3%,0%,2%,-10%,13µM*,-95%
O=C(CCCCCN1C(=O)c2ccccc2C1=O)Nc1ccc(C(=O)O)cc1,6%,-2%,-2%,2%,0%,x
COC(=O)c1cccc(NC(=S)NCc2ccc(F)cc2)c1,-6%,10%,4%,-4%,-9%,7.1µM*
NNC(=O)c1ccc(OCC2CC(c3ccc(Cl)cc3)=NO2)cc1 (configuration not stated),-3%,16%,8.5µM*,u,u,x
NS(=O)(=O)c1ccc(CCNC(=O)COC(=O)CCc2ccccc2)cc1,0%,-5%,4%,1%,2%,5%
O=C(Nc1ccc(Cl)cc1Cl)c1cc2ccccc2o1,1.6µM*,1.4µM*,0.95µM*,u,u,x
NS(=O)(=O)c1ccc(NC(=O)c2cc(-c3cc(Cl)ccc3O)n[nH]2)cc1,-2%,9%,-5%,-1%,5.2µM*,x
CC(O)c1nc2ccccc2n1CCCc1ccccc1 (configuration not stated),6%,-2%,-3%,-10%,8%,x
Nc1ccc2nc(-c3cccs3)[nH]c2c1,2.5µM*,u,11µM*,u,u,22µM*
COc1ccc(N2C(=O)c3ccccc3NC2c2ccc(OC)c(Cn3nnc4ccccc43)c2)cc1 (configuration not stated),u,u,1%,13%,u,14µM*
CC(C)(C)c1ccc(C(=O)Nc2ccccc2Cl)cc1,0.71µM*,0.79µM*,1.9µM*,0%,u,x
CCOc1cc(N2CCOCC2)c(OCC)cc1NC(=O)c1cccc(S(=O)(=O)N2CCOCC2)c1,x,x,x,-3%,16µM*,x
Cc1cc(C)cc(N(CC(=O)NC(C)(C)C)C(=O)CCC(=O)Nc2nccs2)c1,-4%,2%,-1%,-4%,-15%,x
CCOc1ccc(-c2csc(NC(=O)C3CCCO3)n2)cc1 (configuration not stated),11%,18%,15µM*,u,12%,3%
O=C(N/N=C/c1ccco1)c1cc(-c2ccc3ccccc3c2)n[nH]1,1%,-1%,19µM*,3%,-3%,-1%
Cn1c(C(=O)N2CCCC2)cc2c(=O)n(C)c3ccccc3c21,-4%,1%,4%,-7%,-14%,-12%
Cc1ccnc(SCC(=O)N2CCc3ccccc32)n1,2.8µM*,3.2µM*,u,u,u,x

# High-throughput results (PubChem BioAssay)
